Most compounds without a hit are left out; they make up all but 3.5% or so of the library.
TEAD-YAP inh: TEAD-YAP interaction inhibition; HEK-TIYL cells, TEAD-Gal4/YAP UAS-luciferase luminescence; inhibition, % at 9.12 µM; hit rate 1.4% among 640,000; AID 1259422; in the data active = inhibition above about 32%;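 note: 0% = median of test compound wells and 100% = reference inhibitor wells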
MITF inh: inhibitors of human MITF; AlphaScreen MITF homodimerization, bead proximity signal; O75030; hit rate 0.91% among 650,000; inhibition, % at 2.6 µM; in the data active = inhibition above about 50%;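 note: 0% = vehicle wells with protein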
Target sequence (O75030 whole entry, looked up): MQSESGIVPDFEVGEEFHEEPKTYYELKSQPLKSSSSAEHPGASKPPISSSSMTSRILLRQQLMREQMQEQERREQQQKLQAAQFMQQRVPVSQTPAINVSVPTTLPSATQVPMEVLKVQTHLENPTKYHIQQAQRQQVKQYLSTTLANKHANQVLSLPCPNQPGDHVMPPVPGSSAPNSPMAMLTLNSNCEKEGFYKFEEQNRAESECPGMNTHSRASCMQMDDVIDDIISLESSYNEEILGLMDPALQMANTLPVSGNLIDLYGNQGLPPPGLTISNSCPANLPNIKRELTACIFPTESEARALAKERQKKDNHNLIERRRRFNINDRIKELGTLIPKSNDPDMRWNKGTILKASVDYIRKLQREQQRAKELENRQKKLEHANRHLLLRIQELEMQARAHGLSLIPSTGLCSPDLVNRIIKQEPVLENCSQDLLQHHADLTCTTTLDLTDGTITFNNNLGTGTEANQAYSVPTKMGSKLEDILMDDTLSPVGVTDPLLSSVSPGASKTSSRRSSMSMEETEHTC
GPR151 ag: activates the human receptor GPR151 | Q8TDV0 | PathHunter beta-arrestin GPR151 cells, luminescence | activation, % at 11.2 µM | hit rate 1% among 650,000; in the data active = activation above about 4.9%;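 note: 0% = median of compound wells and 100% = cells with positive control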
FBW7 act: activators of human E3 ligase FBW7; AlphaScreen FBW7–phospho-cyclin E peptide binding, activator screen; normalized activity (activation), % at 26.1 µM; hit rate 0.13% among 650,000; AID 1259310; in the data active = normalized activity above about 1.9%;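 note: purified mutant Fbw7 with reduced substrate affinity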
The depositor's hits bear a star.

SMILES	TEAD-YAP inh	MITF inh	GPR151 ag	FBW7 act
COc1ccc(-c2nc(NCCc3ccc(O)cc3)c3[nH]cnc3n2)cc1	59*	2	1	0
CCSc1ccccc1C(=O)Nc1cccnc1	5	12	2	0
CCC(C)c1ccccc1OCCOCCN1CCCC1 (configuration not stated)	2	12	0	0
C/C(=N\NC(N)=S)c1ccc(NC(=O)c2ccc(F)cc2)cc1	-22	-2	3	0
O=C1OC(/C=C\c2cccc([N+](=O)[O-])c2)=NC/1=C/c1ccc2c(c1)OCO2	-3	-1	0	0
O=C(NCC1CCCO1)C1CCC(Cn2c(SCC(=O)N3CCN(c4ccccc4)CC3)nc3ccccc3c2=O)CC1 (configuration not stated)	8	1	0	0
COc1ccc(N2C(=O)NC3CC2(C)Oc2ccc([N+](=O)[O-])cc23)cc1Cl (configuration not stated)	18	8	-1	0
COc1ccc(N2C(N)=C(C#N)C(c3ccc(OC)c(OC)c3)C3=C2CC(C)(C)CC3=O)cc1 (configuration not stated)	40*	-1	-1	0
COc1ccccc1CN1CCN(S(C)(=O)=O)CC1	3	-4	1	1
COc1ccc(CCNc2nc(-c3ccc(OC)nc3)nc3nc[nH]c23)cc1	20	15	0	0
CCN(CC)c1ccc(/C=N\NC(=O)c2ccc(O)cc2)cc1	27	1	0	0
CCCCCCc1cc2cc(-c3csc(NC(=O)CCC(=O)NC4CCCC4)n3)c(=O)oc2cc1O	-8	16	1	1
Cc1noc(C)c1S(=O)(=O)Nc1ccc(C(F)(F)F)cc1	7	14	1	0
Cc1ccc(CN2CC(C(=O)Nc3ncc(C)s3)CC2=O)cc1 (configuration not stated)	44*	-7	-1	0
CC1=CC2=NC(=O)/C(=C\c3cc(C)n(-c4cccc(C)c4)c3C)C(=N)N2O1	50*	18	0	1
Cc1[nH]n(-c2ccccc2)c(=O)c1C=Nc1ccc(N(C)C)cc1	21	63*	0	0
COc1cc(-c2ncnn2-c2sc3c(c2C#N)CCCCC3)ccc1O	79*	-12	0	0
Cc1cc(C)c(C#N)c(SC2CC(=O)N(c3ccccc3)C2=O)n1 (configuration not stated)	38*	3	0	1
COc1ccc(NC(=O)/C(Cl)=C\c2ccccc2)cc1	45*	23	-2	0
COc1ccc(OC)c(/C=C2\C(=O)C(=O)c3ccccc32)c1	22	4	0	0
COc1ccc(CCNc2cc(N3CCN(C(C)=O)CC3)ccc2[N+](=O)[O-])cc1OC	46*	-10	1	0
Cc1ccc(C)c(C(=O)CC2(O)C(=O)N(CCc3ccccc3)c3ccccc32)c1 (configuration not stated)	3	8	-1	0
CCCCCCCCC1CC1(C(=O)O)C(=O)O (configuration not stated)	-27	-3	2	0
O=C1NC2(CCN(C(=O)c3nccc4ccccc34)CC2)Nc2ccc(Cl)cc21	78*	-9	1	0
CCOc1ccc2nc(SC3CC(=O)N(c4ccc(C)c(C)c4)C3=O)sc2c1 (configuration not stated)	-9	15	2	0
SMILES	TEAD-YAP inh	MITF inh	GPR151 ag	FBW7 act
CCOC(=O)[C@@H]1Nc2ccc(C(=O)O)cc2[C@@H]2C=CC[C@H]12	0	74*	-1	-1
COc1cccc(-c2cc(C(=O)Nc3cc(OC)c(OC)c(OC)c3)on2)c1	42*	4	0	0
Cc1cc(NC(=O)CSc2nc3ccccc3c3nc(CCN4CCCCC4)nn23)n[nH]1	58*	15	-1	1
CC(=O)N/C(=N\c1nc(C)cc(C)n1)Nc1ccc2ccccc2c1	52*	-5	0	0
CCOC(=O)c1ccc(N/C(=N/S(=O)(=O)c2ccccc2)C(F)(F)F)cc1	-8	2	-1	0
c1ccc(-n2cnc3c(NC4CC4)nc(N4CCOCC4)nc32)cc1	52*	-1	1	0
C1COCCOCCN(CCN2CCOCCOCCOCCOCCOCC2)CCOCCOCCO1	2	0	-1	0
COCCCNC(=O)c1cnc(N2CCN(c3ccccc3OC)CC2)c2ccccc12	38*	13	-1	0
COc1cc(C2C(C#N)=C(N)N(c3ccc(Br)cc3)C3=C2C(=O)CCC3)cc(OC)c1OC (configuration not stated)	20	10	-1	0
O=C1Nc2c(I)cccc2C1=O	6	11	-1	0
COc1cc(-c2noc(C3CC(=O)N(c4ccc(C)cc4C)C3)n2)cc(OC)c1OC (configuration not stated)	44*	-1	-1	0
COC(=O)c1cc(CNC(=O)/C=C/c2ccccc2)cc(NC(=O)c2ccco2)c1	11	-2	1	0
Cc1occc1C(=O)N/N=C/c1c(O)ccc2ccccc12	47*	-9	0	-1
Cc1nc2ncccn2c1-c1csc(Nc2cccc(Cl)c2C)n1	38*	3	1	0
CCCc1ccc(C(=O)Nc2cnc3ccccc3c2)cc1	70*	12	-5	0
O=C(/C=C/Nc1ccc([N+](=O)[O-])cc1Br)c1ccccc1	43*	7	-1	0
CC(=O)Nc1ccc(Nc2nc(Nc3nc4ccccc4n3C)nc3c2ncn3-c2ccsc2)cc1	43*	7	0	0
CN1/C(=C\C(=O)CSCc2ccco2)C(C)(C)c2ccccc21	0	6	0	0
CCCN(CCC)CC(=O)Nc1sc2c(c1C(=O)OCC)CCC2	-22	3	0	1
CS(=O)(=O)N(CC(=O)Nc1cccc(Cl)c1)c1cc(C(F)(F)F)ccc1Cl	3	3	2	0
CCCNc1cc(C)nc(Nc2ccc(-n3ccnc3)cc2)n1	35*	6	1	0
CN(Cc1ccccc1)C(=O)Cn1ncc2ccccc21	-13	1	0	0
Cc1ccc(NC(=O)CSc2nc(-c3ccccc3)cc(=O)[nH]2)cc1	-7	-4	-1	1
O=C(CCl)N(Cc1cccs1)c1ccc2c(c1)OCCO2	37*	3	-1	0
c1ccc(-c2nc(NC3CC3)c3ncn(-c4ccccc4)c3n2)cc1	5	-2	-2	0
SMILES	TEAD-YAP inh	MITF inh	GPR151 ag	FBW7 act
CCCCNC(=O)c1cc2nc(-c3ccco3)cc(C(F)(F)F)n2n1	-3	5	-1	0
Cc1ccc(Nc2nc(N3CCOCC3)c3ccccc3n2)cc1Cl	-4	16	-1	0
Oc1cccnc1NC(c1ccccc1F)c1ccc2cccnc2c1O (configuration not stated)	36*	45	1	0
CC1CCCN(CC(O)COc2ccc(Br)cc2Br)C1 (configuration not stated)	-6	11	0	1
CCC(C)c1ccccc1NC(=O)CCNC(C)=O (configuration not stated)	6	-6	0	0
CCOc1ccc(C(C)=O)cc1CSc1nnc(Nc2ccccc2)s1	35*	-3	-1	0
O=C(Nc1ccc(Oc2ccccc2)cc1)c1ccc(F)c(S(=O)(=O)NCc2ccccc2Cl)c1	41*	1	1	0
